# According to PubChem BioAssay (Tox21):
# Values without a mark were called inactive. Inconclusive results are not listed. Where a call stands in place of a potency, no number is given. Activity calls are given as the source filed them. Unless noted, calls come from the whole dose curve; as a rule, active = well fitted curve in the direction sought with a large enough effect in the repeat runs; inconclusive = weak or mixed curves; inactive = no such curve, though single readings can be large; an effect the other way counts as inactive or inconclusive.
# What was measured:
# [1] = qHTS assay to identify small molecule antagonists of the glucocorticoid receptor (GR) signaling pathway - cell viability counter screen (AID 720693); note: nearly all actives have a fitted effect of over 55% in size
# [2] = qHTS assay for identifying genotoxic compounds that show differential cytotoxicity against isogenic chicken DT40 cell lines with known DNA damage response pathways - Rev3 mutant cell line (AID 743014); note: nearly all actives have a fitted effect of over 55% in size; note: potency is the fitted concentration of half-maximal effect
# [3] = qHTS assay for identifying genotoxic compounds that show differential cytotoxicity against isogenic chicken DT40 cell lines with known DNA damage response pathways - Rad54/Ku70 mutant cell line (AID 743015); note: nearly all actives have a fitted effect of over 60% in size; note: potency is the fitted concentration of half-maximal effect
# [4] = qHTS assay to identify small molecule antagonists of the androgen receptor (AR) signaling pathway - cell viability counter screen (AID 743033; note: nearly all actives have a fitted effect of over 45% in size)
# [5] = biological target: Androgen receptor (Homo sapiens) (UniProt P10275); test: qHTS assay to identify small molecule antagonists of the androgen receptor (AR) signaling pathway (AID 743035; active = well fitted inhibition curve with a large enough effect in the signal ratio in the repeat runs, not every such curve was filed as active; the % refers to the signal ratio)
# Procedure, shortened: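 AR-bla HEK293 reporter cells; 4 h settle at 37C/5% CO2; compound + R1881 agonist, 16 h at 37C; LiveBLAzer B/G FRET substrate 2 h RT; fluorescence intensity read. qHTS format.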
# [6] = biological target: Androgen receptor (Homo sapiens) (UniProt P10275); test: qHTS assay to identify small molecule agonists of the androgen receptor (AR) signaling pathway using the MDA cell line (AID 743040; note: nearly all actives have a fitted effect of over 20% in size)
# Procedure, shortened: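 Agonist activity is measured as luciferase luminescence in human MDA-kb2 cells whose MMTV reporter responds to both AR and GR. Compounds in DMSO incubate 16 h at 37C, 0% CO2, and ONE-Glo is read after 30 min.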
# [7] = biological target: Androgen receptor (Homo sapiens) (UniProt P10275); test: qHTS assay to identify small molecule antagonists of the androgen receptor (AR) signaling pathway using the MDA cell line (AID 743042; note: nearly all actives have a fitted effect of over 55% in size)
# Procedure, shortened: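 MDA-kb2 cells (human breast carcinoma, stably carrying an MMTV-luciferase reporter responsive to AR and GR) were plated at 3,000 cells/well and preincubated 5 hr at 37C, then given compound plus R1881 agonist for 16 h. ONE-Glo luminescence was read.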
# [8] = qHTS assay to identify small molecule antagonists of the thyroid receptor (TR) signaling pathway - cell viability counter screen (AID 743064); note: nearly all actives have a fitted effect of over 50% in size
# Procedure, shortened: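 In rat pituitary GH3.TRE-Luc reporter cells co-exposed to compound and 1 nM T3 for 23.5 h, cytotoxicity was assessed with CellTiter-Fluor in the same wells, read by fluorescence.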
# [9] = qHTS assay to identify small molecule antagonists of the androgen receptor (AR) signaling pathway using the MDA cell line - cell viability counter screen (AID 743041; note: nearly all actives have a fitted effect of over 45% in size)
# Procedure, shortened: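 qHTS viability read-out; MDA-kb2 AR-luc; R1881-stimulated; 16 h exposure at 37C, 0% CO2; CellTiter-Fluor, 30 min; fluorescence intensity.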
# [10] = qHTS assay for identifying genotoxic compounds that show differential cytotoxicity against isogenic chicken DT40 cell lines with known DNA damage response pathways - wild type cell line (AID 743012); note: nearly all actives have a fitted effect of over 60% in size; note: potency is the fitted concentration of half-maximal effect
# Procedure, shortened: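 CellTiter-Glo luminescence readout of viability in wild type DT40 cells after 40 h compound exposure at 37 C/5% CO2; 300 cells/well; reagent incubated 30 min at room temperature before reading.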
# Androgen receptor (Homo sapiens), sequence (P10275 whole entry, looked up): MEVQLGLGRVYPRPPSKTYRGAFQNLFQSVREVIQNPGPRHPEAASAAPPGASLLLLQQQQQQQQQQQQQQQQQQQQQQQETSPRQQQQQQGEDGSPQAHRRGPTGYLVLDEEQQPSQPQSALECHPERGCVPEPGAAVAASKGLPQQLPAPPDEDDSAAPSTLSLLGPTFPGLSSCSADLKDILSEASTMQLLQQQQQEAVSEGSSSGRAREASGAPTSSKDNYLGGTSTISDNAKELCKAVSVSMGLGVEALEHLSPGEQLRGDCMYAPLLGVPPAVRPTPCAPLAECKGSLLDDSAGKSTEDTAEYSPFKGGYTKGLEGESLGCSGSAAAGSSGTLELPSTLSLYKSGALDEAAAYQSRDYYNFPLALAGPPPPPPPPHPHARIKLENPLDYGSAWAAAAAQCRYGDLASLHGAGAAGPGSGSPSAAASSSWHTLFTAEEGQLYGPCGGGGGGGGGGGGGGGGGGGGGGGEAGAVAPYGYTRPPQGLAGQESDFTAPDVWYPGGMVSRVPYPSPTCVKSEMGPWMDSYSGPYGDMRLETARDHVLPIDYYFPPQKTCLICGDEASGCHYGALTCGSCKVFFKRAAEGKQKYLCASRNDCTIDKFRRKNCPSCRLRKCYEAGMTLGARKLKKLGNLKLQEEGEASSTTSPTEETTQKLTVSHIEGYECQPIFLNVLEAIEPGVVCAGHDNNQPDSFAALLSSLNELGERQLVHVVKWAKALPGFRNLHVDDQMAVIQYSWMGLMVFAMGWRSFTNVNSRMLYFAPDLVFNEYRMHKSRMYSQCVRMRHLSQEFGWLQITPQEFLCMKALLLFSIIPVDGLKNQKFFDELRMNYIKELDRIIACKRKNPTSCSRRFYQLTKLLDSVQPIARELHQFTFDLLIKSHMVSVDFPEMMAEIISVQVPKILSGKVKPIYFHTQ
smiles,measurement,setting,value
C/C(=N\O)c1ccc(OCC(=O)N2CCCCC2)cc1,outcome,[1],inactive
same,Potency,[2],inactive
same,Potency,[3],inactive
same,outcome,[4],inactive
same,outcome,[5],inactive
same,outcome,[6],inactive
same,outcome,[7],inactive
same,Potency,[8],inactive
N=C(N)S(=O)O,outcome,[1],inactive
same,Potency,[2],inactive
same,Potency,[3],inactive
same,outcome,[4],inactive
same,outcome,[9],inactive
same,Potency,[8],inactive
CCCCN(CCCC)CCCCCCN(CCCC)CCCC,outcome,[1],inactive
same,Potency,[2],inactive
same,Potency,[3],inactive
same,outcome,[4],inactive
same,outcome,[9],inactive
COC(C)(C)CC(C)=O,outcome,[1],inactive
same,Potency,[2],54.5 µM (active)
same,Potency,[3],61.1 µM (active)
same,outcome,[4],inactive
same,outcome,[5],inactive
same,outcome,[6],inactive
same,outcome,[9],inactive
same,outcome,[7],inactive
same,Potency,[8],inactive
Cc1ccc(Br)cc1,outcome,[1],inactive
same,Potency,[10],inactive
same,Potency,[3],inactive
same,outcome,[4],inactive
same,outcome,[9],inactive
same,Potency,[8],inactive
CC12CCCC=C1C(=O)OC2=O (configuration not stated),outcome,[1],inactive
same,Potency,[10],inactive
same,Potency,[3],inactive
same,outcome,[5],inactive
same,outcome,[6],inactive
same,outcome,[9],inactive
same,outcome,[7],inactive
CCC(=O)OCCOc1ccccc1,outcome,[1],inactive
same,Potency,[2],inactive
same,Potency,[3],inactive
O=c1[nH]c(=O)c2cn[nH]c2[nH]1,outcome,[1],inactive
same,Potency,[10],inactive
same,Potency,[3],inactive
same,outcome,[4],inactive
same,Potency,[8],inactive
Cc1ccc(O)c(C(=O)c2ccccc2)c1,outcome,[1],inactive
same,Potency,[10],inactive
same,Potency,[3],inactive
same,outcome,[5],inactive
same,outcome,[6],inactive
same,Potency,[8],inactive
NC(=O)CC[C@@H](N)C(=O)O,outcome,[1],inactive
same,Potency,[10],inactive
same,Potency,[3],inactive
same,outcome,[4],inactive
same,Potency,[8],inactive
CC(CN1CC(=O)NC(=O)C1)N1CC(=O)NC(=O)C1 (configuration not stated),outcome,[1],inactive
same,Potency,[10],4.22 µM (active)
same,Potency,[3],0.596 µM (active)
same,outcome,[7],inactive
same,Potency,[8],inactive
C=CCOC(=O)CCCCCCCC,outcome,[1],inactive
same,Potency,[10],inactive
same,Potency,[3],inactive
same,outcome,[9],inactive
same,Potency,[8],inactive
O=C(O)CCCCCCCCCC(=O)O,outcome,[1],inactive
same,Potency,[2],34.4 µM (active)
same,Potency,[3],27.3 µM (active)
same,outcome,[4],inactive
same,outcome,[6],inactive
same,outcome,[7],inactive
COC(=O)N/N=C/c1c[n+]([O-])c2ccccc2[n+]1[O-],outcome,[1],inactive
same,Potency,[10],inactive
same,outcome,[4],inactive
same,outcome,[9],inactive
same,Potency,[8],inactive
CC(=O)c1c(C)cc(C(C)(C)C)cc1C,outcome,[1],inactive
same,Potency,[10],inactive
same,outcome,[4],inactive
same,Potency,[8],inactive
C[C@@H](CN1CC(=O)NC(=O)C1)N1CC(=O)NC(=O)C1,outcome,[1],inactive
same,Potency,[10],inactive
same,outcome,[4],inactive
same,outcome,[5],inactive
same,outcome,[6],inactive
same,outcome,[9],inactive
same,outcome,[7],inactive
same,Potency,[8],inactive
Cc1ccc(S(=O)(=O)NC(=O)NN2CC3CCCC3C2)cc1 (configuration not stated),outcome,[1],inactive
same,Potency,[10],inactive
same,Potency,[3],inactive
same,outcome,[9],inactive
same,Potency,[8],inactive
C=C(C)C(=O)OCCCC,outcome,[1],inactive
same,Potency,[2],inactive
same,Potency,[3],inactive
same,outcome,[4],inactive
same,outcome,[5],inactive
same,outcome,[7],inactive
same,Potency,[8],inactive
CC(=O)SC[C@@H](C)C(=O)N1CCC[C@H]1C(=O)N[C@@H](Cc1ccccc1)C(=O)O,outcome,[1],inactive
same,Potency,[2],inactive
same,Potency,[3],inactive
same,outcome,[9],inactive
same,Potency,[8],inactive
O=C(CCBr)N1CCN(C(=O)CCBr)CC1,outcome,[1],inactive
same,Potency,[2],inactive
same,Potency,[3],inactive
same,outcome,[4],inactive
same,outcome,[9],inactive
same,Potency,[8],inactive
Cc1cc(N)no1,outcome,[1],inactive
same,Potency,[2],inactive
same,Potency,[3],inactive
same,outcome,[9],inactive
same,Potency,[8],inactive
O=P(O)(O)C(O)(Cc1cccnc1)P(=O)(O)O,outcome,[1],inactive
same,Potency,[2],inactive
same,Potency,[3],inactive
same,outcome,[4],inactive
same,Potency,[8],inactive
OCCC(F)(F)C(F)(F)C(F)(F)C(F)(F)C(F)(F)C(F)(F)F,outcome,[1],inactive
same,Potency,[2],inactive
same,Potency,[3],inactive
same,outcome,[4],inactive
same,outcome,[9],inactive
same,Potency,[8],inactive
O=S(=O)(O)CC(O)CCl (configuration not stated),outcome,[1],inactive
same,Potency,[2],inactive
same,Potency,[3],inactive
same,outcome,[4],inactive
same,outcome,[9],inactive
same,Potency,[8],inactive
CC(C)(C)C(=O)CCc1ccc(Cl)cc1,outcome,[1],inactive
same,Potency,[2],inactive
same,Potency,[3],inactive
same,outcome,[4],inactive
same,outcome,[9],inactive
same,Potency,[8],inactive
C/C=C/C(=O)CCCC,outcome,[1],inactive
same,Potency,[2],inactive
same,Potency,[3],inactive
same,outcome,[4],inactive
same,outcome,[9],inactive
same,Potency,[8],inactive
O=C1Nc2ccccc2C1=O,outcome,[1],inactive
same,Potency,[2],inactive
same,Potency,[3],inactive
same,outcome,[4],inactive
same,outcome,[9],inactive
same,Potency,[8],inactive
c1cc2ccc3ccc4ccc5cccc6c(c1)c2c3c4c56,"viability change, negative = cytotoxic",[1],-5.31% [at 3.15 µM]
same,"activity, negative = cytotoxicity",[2],5.02% [at 3.82 µM]
same,"activity change, negative = cytotoxicity",[3],5.01% [at 3.83 µM]
same,"activity change, negative = cytotoxicity",[4],1.8% [at 3.15 µM]
same,"viability change, negative = cytotoxic",[9],14.1% [at 3.79 µM]
same,"activity change, negative = cytotoxic",[8],20.6% [at 3.79 µM]
O=C1CC2(CCCC2)CC(=O)N1CCNCC1COc2ccccc2O1 (configuration not stated),outcome,[1],inactive
same,Potency,[2],26.6 µM (active)
same,Potency,[3],26.6 µM (active)
same,Potency,[8],inactive
C=CCON/C(CCC)=C1\C(=O)CC(C)(C)C(C(=O)OC)=C1O,outcome,[1],inactive
same,Potency,[2],inactive
same,Potency,[3],inactive
same,outcome,[4],inactive
same,outcome,[9],inactive
same,Potency,[8],inactive
O=C(O)COc1ccc2ccccc2c1,outcome,[1],inactive
same,Potency,[2],inactive
same,Potency,[3],inactive
same,Potency,[8],inactive
CSC(=O)c1cccc2nnsc12,outcome,[1],inactive
same,Potency,[2],21.7 µM (active)
same,outcome,[6],inactive
same,outcome,[9],inactive
same,outcome,[7],inactive
C=CC(=O)CC,outcome,[1],inactive
same,Potency,[2],inactive
same,Potency,[3],inactive
same,Potency,[8],inactive
CCCC(=O)OC,outcome,[1],inactive
same,Potency,[2],inactive
same,Potency,[3],inactive
same,outcome,[4],inactive
same,Potency,[8],inactive
COCCCOc1cc(C[C@@H](C[C@H](N)[C@@H](O)C[C@H](C(=O)NCC(C)(C)C(N)=O)C(C)C)C(C)C)ccc1OC,outcome,[1],inactive
same,Potency,[2],inactive
same,Potency,[3],inactive
same,outcome,[4],inactive
same,outcome,[9],inactive
same,Potency,[8],inactive
CCNC(=O)C(C)OC(=O)Nc1ccccc1 (configuration not stated),outcome,[1],inactive
same,Potency,[2],inactive
same,outcome,[4],inactive
COc1cnc(NS(=O)(=O)c2ccc(N)cc2)nc1,outcome,[1],inactive
same,Potency,[2],inactive
same,outcome,[4],inactive
same,outcome,[9],inactive
same,Potency,[8],inactive
Cc1cc(C)c(C)c(C)c1,outcome,[1],inactive
same,Potency,[2],inactive
same,Potency,[3],inactive
same,outcome,[4],inactive
same,outcome,[9],inactive
same,Potency,[8],inactive
COc1ccc2cc(CCC(C)=O)ccc2c1,outcome,[1],inactive
same,Potency,[2],inactive
same,Potency,[3],inactive
same,outcome,[4],inactive
same,outcome,[9],inactive
same,Potency,[8],inactive
CC(=O)Nc1ccc(S(=O)(=O)Nc2cc(C)on2)cc1,outcome,[1],inactive
same,Potency,[2],inactive
same,Potency,[3],inactive
same,outcome,[4],inactive
same,outcome,[9],inactive
same,Potency,[8],inactive
